The source of these data is PubChem BioAssay.

A short description of assay [1]: inhibitors of TNFa-induced NFkB p65 translocation, primary screen, imaging, HUVEC, MLSMR starter and 10KST1 sets (AID 438;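 active means inhibition above 20% together with a positive visual image hit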;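 further: compound added about 3h40 before a 20 min TNFalpha stimulation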;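 on inhibition: signal is the nuclear over cytoplasmic p65 intensity ratio per well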). As to conditions: HUVEC TNFa-induced p65 nuclear translocation; cell count: measured here: nuclei count (cytotoxicity indicator), at 2.08 µM; inhibition: at 2 µM, stronger effect = higher value, 0% TNFa-plus-vehicle, 100% no-TNFa wells.
Assay [2] in a line: inhibitors of mutant huntingtin aggregation, primary screen, imaging, exon1htt(103Q)mCFP cells, high-content imaging (AID 483;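 active means visual image review flags a hit and inhibition of aggregation exceeds 20%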;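 further: compound exposure lasted 3 days before fixation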;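 on nuclei count: percent of the per-plate median nuclei count of sample wells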). As to conditions: exon1htt(103Q)mCFP cell line, aggregate imaging, at 2 µM; inhibition of aggregation: stronger effect = higher value; nuclei count: measured here: cell count, toxicity.
A short description of assay [3]: inhibitors of E-selectin induction by TNFa, primary screen, imaging, HUVEC, immunofluorescence, MLSMR starter and 10KST1 sets (AID 487;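 active means visually confirmed hit in the image check and inhibition above 20%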;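 on inhibition: signal is fraction of cell area covered by stained E-selectin grains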;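 on nuclei count: 100% = median nuclei count of all wells on the same plate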). As to conditions: HUVEC TNFalpha-induced E-selectin immunofluorescence imaging, at 2 µM; inhibition: stronger effect = higher value; nuclei count: measured here: cell number, toxicity.
Assay [4] addresses Voltage-gated potassium channel subunit beta-2 (Rattus norvegicus) (UniProt P62483). Description: KvBeta enzyme negative modulators, primary screen, biochemical, NADPH fluorescence (AID 622;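 active means fluorescence slope higher than the sample average by over 3 SD, cut at about -0.22 in these data, passing the limit was not always enough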;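 further: slope of raw intensity against log time taken from 70 to 1610 s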). As to conditions: recombinant KvBeta, 4-cyanobenzaldehyde reduction, at 10 µM, stronger effect = higher value.
Assay [5] shares this target. Description: KvBeta positive modulators, primary screen, biochemical, NADPH fluorescence (AID 623;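 active means NADPH fluorescence slope more negative than the mean of all samples by about 3 SD, 99.7% confidence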;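 further: fluorescence intensity change per second fitted from 20 to 320 s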). The conditions noted are these: Recombinant KvBeta, NADPH fluorescence decrease slope, 10 min; at 10 µM; stronger effect = lower value.
The target in assay [6] is Alpha-2C adrenergic receptor (Homo sapiens) (UniProt P18825). Description: modulators of alpha2C/GIRK thallium flux, primary screen, cell-based, HEK293 alpha2C/GIRK1/2 (AID 624;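 active means fluorescence slope after compound addition differing from the mean of all screened samples at 99.7% confidence, in either direction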;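 further: slope of fluorescence ratio to pre-addition baseline per second over 15 to 24 s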). The conditions noted are these: thallium flux BTC fluorescence, at 10 µM, actives lie on both sides.
Alpha-2C adrenergic receptor (Homo sapiens), sequence (P18825 whole entry, looked up): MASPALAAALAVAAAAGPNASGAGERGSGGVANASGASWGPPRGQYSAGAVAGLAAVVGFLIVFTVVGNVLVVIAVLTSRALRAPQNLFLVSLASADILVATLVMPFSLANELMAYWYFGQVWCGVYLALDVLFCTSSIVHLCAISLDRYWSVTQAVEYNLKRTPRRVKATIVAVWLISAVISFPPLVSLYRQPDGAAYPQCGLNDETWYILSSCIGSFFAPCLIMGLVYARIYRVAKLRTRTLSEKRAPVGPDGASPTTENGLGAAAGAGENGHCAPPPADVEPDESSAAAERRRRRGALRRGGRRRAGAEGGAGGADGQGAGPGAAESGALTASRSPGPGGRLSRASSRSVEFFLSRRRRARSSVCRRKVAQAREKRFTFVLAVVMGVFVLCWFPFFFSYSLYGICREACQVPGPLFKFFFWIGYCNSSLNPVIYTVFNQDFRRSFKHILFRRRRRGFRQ
Assay [7] is described as follows: inhibitors of Sendai virus-induced IRF3 signaling, primary screen, TLR/RLR signaling modifier project, cell-based, Sendai virus stimulus, luciferase, 10K MLSCN set (AID 602276;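 active means inhibition at or above 50% at 10 µM; inactive means inhibition below 50%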;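 further: firefly luciferase from ISG56 promoter only with Renilla not read in this screen; 0% = Sendai virus plus DMSO and 100% = medium plus DMSO without virus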). The conditions noted are these: HEK293 RL24 IRF3 luciferase reporter, at 10 µM, stronger effect = higher value.
Assay [8] in a line: inhibitors of poly I:C-induced TLR3 signaling, primary screen, cell-based, poly I:C stimulus, luciferase, 10K MLSCN set (AID 602277). As to conditions: HEK293-TLR3 RL24 IRF3 luciferase reporter, at 10 µM, stronger effect = higher value. In general terms: Reporter assays use an easily measured gene product as a stand-in for the process of interest.

SMILES strings stand for the structures. Active and inactive are the calls of the source.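 How the source made its calls, unless noted: active means inhibition of the reporter signal at or above 50%; inactive means inhibition below 50%.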

Voltage-gated potassium channel subunit beta-2 (Rattus norvegicus), sequence (P62483 whole entry, looked up): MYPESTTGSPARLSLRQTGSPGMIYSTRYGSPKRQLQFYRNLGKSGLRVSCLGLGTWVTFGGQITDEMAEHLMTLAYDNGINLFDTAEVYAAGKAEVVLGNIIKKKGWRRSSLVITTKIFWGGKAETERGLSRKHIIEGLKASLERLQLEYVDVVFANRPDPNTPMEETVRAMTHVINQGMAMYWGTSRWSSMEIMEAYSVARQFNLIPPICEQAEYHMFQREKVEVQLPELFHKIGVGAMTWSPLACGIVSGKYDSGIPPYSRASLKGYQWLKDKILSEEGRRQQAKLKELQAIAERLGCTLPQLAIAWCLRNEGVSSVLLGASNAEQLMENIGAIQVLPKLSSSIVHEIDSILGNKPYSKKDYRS

Broadly, the inhibition is the relative decrease from the control value, in per cent. As to `Cc1cc(C)nc(NS(=O)(=O)c2ccc(NC(=O)Cn3c(=O)oc4ccccc43)cc2)n1`, the cell count in assay [1] is 490. In addition, the inhibition in assay [1] is 0.5% (inactive); in assay [3], -31.3% (inactive); in assay [7], 9.3% (inactive); in assay [8], 25.4% (inactive). The inhibition of aggregation in assay [2] was 26% (inactive). Besides, the nuclei count amounted to 63.8% in assay [2] and 122% in assay [3]. Besides, the fluorescence slope in assay [4] is -0.577 (inactive). Further, the NADPH fluorescence slope in assay [5] is -4.3e-06 (inactive). Besides, the slope in assay [6] is 0.00665 (inactive).

`Cn1c(CN2CCOCC2)nnc1SCC(=O)NCCc1ccccc1`: the cell count in assay [1] was 444. Moreover, the inhibition in assay [1] is -1% (inactive); in assay [3], -161% (inactive); in assay [7], -8.38% (inactive); in assay [8], -42.9% (inactive). For the same compound, the inhibition of aggregation in assay [2] was 0.2% (inactive). Also, the nuclei count was 118% in assay [2] and 210% in assay [3]. Besides, the fluorescence slope in assay [4] was -0.613 (inactive). Besides, the NADPH fluorescence slope in assay [5] is 6.8e-06 (inactive). Moreover, the slope in assay [6] is 0.00528 (inactive).

Turning to `COCCSc1nnc(NC(=O)CSCc2ccccc2)s1`, the cell count in assay [1] turned out to be 524. Further, the inhibition in assay [1] is -14.6% (inactive); in assay [3], -31.2% (inactive); in assay [7], 19% (inactive); in assay [8], 26.7% (inactive). In assay [2], the inhibition of aggregation was 3.8% (inactive). In addition, the nuclei count amounted to 112% in assay [2] and 89.4% in assay [3]. Moreover, the fluorescence slope in assay [4] was -0.528 (inactive). Also, the NADPH fluorescence slope in assay [5] was -3.2e-05 (inactive). Besides, in assay [6], the slope is 0.00459 (inactive).

In the case of `CCOc1ccc(N(CC(=O)NC2CCCC(C)C2C)S(=O)(=O)c2c(C)noc2C)cc1` (centres undefined), the cell count in assay [1] was 872. The inhibition in assay [1] is 4% (inactive); in assay [3], -33.2% (inactive); in assay [7] it was 1.67% (inactive); in assay [8] it was 38.3% (inactive). The inhibition of aggregation in assay [2] was 20.7% (inactive). Further, the results for the nuclei count in assay [2] and in assay [3] were 131% and 111%, respectively. Further, the fluorescence slope in assay [4] was -0.612 (inactive). The NADPH fluorescence slope in assay [5] was 7.5e-06 (inactive). The slope in assay [6] was 0.00653 (inactive).

As for `COC(=O)C(C#N)C(=C1C(=O)CC(C)(C)CC1=O)c1ccc(O)cc1` (centres undefined), the cell count in assay [1] is 315. In addition, the inhibition is 1.2% (inactive) in assay [1], 15% (inactive) in assay [3], 9.88% (inactive) in assay [7] and 10.9% (inactive) in assay [8]. Also, the inhibition of aggregation in assay [2] was 12% (inactive). Moreover, the nuclei count was 92.7% in assay [2] and 109% in assay [3]. Also, the fluorescence slope in assay [4] is -0.319 (inactive). The NADPH fluorescence slope in assay [5] was -2.3e-05 (inactive). Besides, the slope in assay [6] is 0.00607 (inactive).

For `O=C(O)Cc1ccccc1C(=O)O`, the cell count in assay [1] was 685. The inhibition in assay [1] was -0.4% (inactive); in assay [3], -66.3% (inactive); in assay [7], 13.7% (inactive); in assay [8] it was 11.2% (inactive). Also, the inhibition of aggregation in assay [2] was 0% (inactive). For the same compound, the nuclei count was 99.9% in assay [2] and 142% in assay [3]. In addition, the fluorescence slope in assay [4] is -0.491 (inactive). The NADPH fluorescence slope in assay [5] was -5e-05 (inactive). For the same compound, the slope in assay [6] is 0.00429 (inactive).

On to `COC(=O)c1cc2ccsc2n1CC(=O)N(C)c1ccccc1`, for which the cell count in assay [1] stood at 623. Also, the inhibition in assay [1] is -15.1% (inactive); in assay [3] it was -29.3% (inactive); in assay [7] it was 13.3% (inactive); in assay [8] it was 22.7% (inactive). Besides, the inhibition of aggregation in assay [2] is -8.1% (inactive). Also, the nuclei count in assay [2] stood at 117%; in assay [3] it was 92.2%. For the same compound, the fluorescence slope in assay [4] was -0.261 (inactive). Besides, the NADPH fluorescence slope in assay [5] was 4.1e-06 (inactive). Further, the slope in assay [6] is 0.00481 (inactive).

For `COc1ccc(C2C(C(C)=O)=C(O)C(=O)N2C)c(OC)c1` (centres undefined), the cell count in assay [1] was determined as 464. In addition, the inhibition was 3.8% (inactive) in assay [1], -48.3% (inactive) in assay [3], 5.02% (inactive) in assay [7] and 32% (inactive) in assay [8]. Also, the inhibition of aggregation in assay [2] is -2.5% (inactive). In addition, the nuclei count in assay [2] was 116%; in assay [3], 136%. In assay [4], the fluorescence slope was -0.461 (inactive). Moreover, the NADPH fluorescence slope in assay [5] was -1.6e-05 (inactive). For the same compound, in assay [6], the slope is 0.00277 (inactive).

Consider `N#CC1=C(N)N(c2ccccc2)C(c2ccco2)C1(C#N)C#N` (centres undefined), for which the cell count in assay [1] was 322. Moreover, the inhibition in assay [1] was 2% (inactive); in assay [3], 3.9% (inactive); in assay [7], 1.35% (inactive); in assay [8] it was 9.78% (inactive). Moreover, in assay [2], the inhibition of aggregation is -3.9% (inactive). In addition, the nuclei count in assay [2] is 103%; in assay [3] it was 107%. Moreover, the fluorescence slope in assay [4] was -0.427 (inactive). Also, the NADPH fluorescence slope in assay [5] was -1.7e-05 (inactive). Further, in assay [6], the slope is 0.00559 (inactive).

Turning to `O=C(CCc1ccc(S(=O)(=O)N2CCOCC2)cc1)NCCc1ccccn1`, the cell count in assay [1] was 709. Moreover, the inhibition in assay [1] was 3.1% (inactive); in assay [3], -158% (inactive); in assay [7], -4.86% (inactive); in assay [8], 1.41% (inactive). The inhibition of aggregation in assay [2] was -8% (inactive). The nuclei count in assay [2] amounted to 104%; in assay [3] it was 144%. In addition, in assay [4], the fluorescence slope was -0.568 (inactive). Also, the NADPH fluorescence slope in assay [5] is 1.5e-05 (inactive). Further, the slope in assay [6] is 0.00601 (inactive).

In the case of `COC(=O)C1=CN(C(C)C)C=C(C(=O)OC)C1c1cc2c(cc1Br)OCO2`, the cell count in assay [1] was determined as 386. For the same compound, the inhibition in assay [1] was 8.1% (inactive); in assay [3], -70.4% (inactive); in assay [7], 5.71% (inactive); in assay [8], 11% (inactive). In addition, in assay [2], the inhibition of aggregation was 10.8% (inactive). In addition, the nuclei count was found to be 104% in assay [2] and 78.3% in assay [3]. The fluorescence slope in assay [4] is -0.365 (inactive). The NADPH fluorescence slope in assay [5] is 2e-05 (inactive). In addition, the slope in assay [6] was 0.00637 (inactive).

With `Cc1ccc(-c2nnc(SCC(=O)N3CC(C)CC(C)C3)o2)cc1C` (centres undefined), in assay [1], the cell count is 557. For the same compound, the inhibition is -1.6% (inactive) in assay [1], -32.7% (inactive) in assay [3], -0.246% (inactive) in assay [7] and 9.23% (inactive) in assay [8]. Also, the inhibition of aggregation in assay [2] was 1.6% (inactive). For the same compound, the values for the nuclei count in assay [2] and in assay [3] were 32.1% and 120%, respectively. In addition, the fluorescence slope in assay [4] is -0.527 (inactive). The NADPH fluorescence slope in assay [5] was -4.3e-05 (inactive). Moreover, the slope in assay [6] is 0.00676 (inactive).

In the case of `CCOc1ccc(-c2nc(S(=O)(=O)c3ccccc3)c(NCc3cccnc3)o2)cc1`, in assay [1], the cell count was 621. Further, the inhibition in assay [1] is 0.6% (inactive); in assay [3], -59% (inactive); in assay [7], 0.887% (inactive); in assay [8] it was -7.62% (inactive). Besides, in assay [2], the inhibition of aggregation is -7.9% (inactive). Besides, the figures for the nuclei count in assay [2] and in assay [3] were 105% and 109%, respectively. Further, the fluorescence slope in assay [4] was -0.534 (inactive). In addition, the NADPH fluorescence slope in assay [5] was 3.2e-06 (inactive). In assay [6], the slope is 0.00448 (inactive).

For `COC(=O)C1=C(N)Oc2cc(C)n(Cc3ccncc3)c(=O)c2C1c1cccnc1` (centres undefined), in assay [1], the cell count is 594. For the same compound, the inhibition in assay [1] was -13.5% (inactive); in assay [3], 10.9% (inactive); in assay [7], 12.8% (inactive); in assay [8], 14.1% (inactive). For the same compound, the inhibition of aggregation in assay [2] is 0% (inactive). For the same compound, the nuclei count in assay [2] is 87.4%; in assay [3] it was 104%. In assay [4], the fluorescence slope was -0.479 (inactive). The NADPH fluorescence slope in assay [5] is -7e-05 (inactive). In addition, the slope in assay [6] was 0.00483 (inactive).
